Bioassay records: PubChem, several laboratories
SDO1 yeast rescue: growth rescue of sdo1-depleted yeast, primary screen, S. cerevisiae, bone marrow failure model. S. cerevisiae sdo1-depleted JHY4D growth rescue, OD600 30 h; hits give high values; pdr5 snq2 efflux-pump mutant strain. 0.21% of 140,000 active. AID 817, 2007. z-score at 10 µM;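 active means z-score above 3 at both the 24 hr and the 30 hr optical density reads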;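 further: z-score against mean and SD of all compound wells on the same plate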
PLK1 kinase inh: human PLK1 kinase inhibitors, primary screen, biochemical, TR-FRET | Serine/threonine-protein kinase PLK1 (Homo sapiens), P53350 | recombinant PLK1 kinase, TR-FRET peptide phosphorylation | inhibition, % at 10 µM | 0.53% of 97,000 active | AID 619, 2007;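 active means inhibition of 50% or more in the single-concentration screen; inactive means inhibition below 50%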;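 further: 0% = DMSO max control and 100% = H-89 dihydrochloride min control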
Cav32 inh: Cav3.2 calcium influx blockers – cell-based, Fluo-4 calcium fluorescence, FDSS, MLSMR library, primary screen; B-score at 10 µM; 4% of 100,000 active; Voltage-dependent T-type calcium channel subunit alpha-1H (Homo sapiens), O95180; Cav3.2-expressing cells; hits give low values;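 active means single-dose well whose peak fluorescence ratio is a statistical outlier from its plate by either plate-standardised score or position-corrected B-score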
hDAT+cocaine: changed hDAT dopamine uptake under cocaine IC80, either direction, primary screen, cocaine antagonist project, cell-based, LLC-PK1 hDAT, [14C]-dopamine uptake, MLSMR; B-score at 10 µM; AID 449768, 2010; Sodium-dependent dopamine transporter (Homo sapiens), Q01959; LLC-PK1 hDAT cells, [14C]-dopamine uptake with cocaine IC80; actives deviate in either direction; 1.3% of 110,000 active;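 active means Z score or B-score, a plate-position-corrected score, falls beyond the plate's 99.7% confidence bounds, in either direction; inactive means both scores lie inside the 99.7% bounds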;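 further: scored against the spread of the other compound wells on the same plate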
Pyk2 oligo antag: antagonists of Pyk2 self-association, primary screen, Q293 cells, FERM NanoBiT luminescence, HTS; hits give low values; z-score (the deposit names both 25 µM and 10 µM); 0.83% of 99,000 active;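 active means Z-score of -3 or lower, scaled per plate to the spread of control and sample wells; inactive means z-score above -3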;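 further: negative z-score means lost luminescence so less FERM oligomerization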
Plk1 PBD FP: Plk1 polo box domain binding inhibitors, primary screen, biochemical, fluorescence polarization. AID 693, 2007. 0.13% of 97,000 active. Serine/threonine-protein kinase PLK1 (Homo sapiens), P53350. Plk1 PBD phosphopeptide binding. inhibition, %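 (tested at about 20 µM)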; in the data active means inhibition above about 34%, passing the limit was not always enough
PLK1 confirm: PLK1 kinase activity inhibitors, confirmation, biochemical, TR-FRET, duplicate runs | shares compounds with PLK1 kinase inh | recombinant PLK1 kinase, TR-FRET peptide phosphorylation | inhibition, % at 10 µM | 20% of 210 active;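 active means inhibition at or above 50% in each of two repeat confirmation tests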;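 further: 0% = DMSO max control and 100% = H-89 kinase-blocked min control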
TR-FRET interf: compound interference with Plk1 assay readout, artefact control for Plk1 kinase inhibitor project, biochemical, TR-FRET, compound added post-reaction; shares compounds with PLK1 kinase inh; inhibition (interference), % at 10 µM; 210 tested, under 10 active;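 active means both duplicate runs show 50% or greater inhibition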;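 further: 0% = DMSO max control and 100% = H-89 min control inhibited reaction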
* marks the source's active call; other numbers are inactive results; . = no result shown. Most compounds without a hit are left out; they make up all but 4.7% or so of the library.

SMILES | SDO1 yeast rescue | PLK1 kinase inh | Cav32 inh | hDAT+cocaine | Pyk2 oligo antag | Plk1 PBD FP | PLK1 confirm | TR-FRET interf
Cc1ccc(/C(=N\O)c2oc3c(C)c4oc(=O)cc(C)c4cc3c2C)cc1 | -0.89 | 36 | . | . | -2.6 | 11 | . | .
Cc1ccccc1NC(=O)c1c(-c2ccccc2)noc1C | 0.4 | 2 | 0.38 | -1.5 | 0.03 | 0 | . | .
CCOc1ccc(NC2c3ccccc3C(=O)N2Cc2ccco2)cc1 (stereo not given) | -1 | 0 | -4.7* | 0.92 | . | -4 | . | .
N#C/C(=N\Nc1c(Cl)cccc1Cl)C(=O)NN | -0.48 | 79* | 0.24 | 0.43 | 0.24 | 2 | 77* | -58
Cc1ccc(C(=O)Nc2ccc3c(c2)CCC3)o1 | 0.6 | . | -0.016 | 1.4 | 0.27 | . | . | .
CCSc1nnc(NC(=O)C(C)C)s1 | -0.18 | 71* | 0.65 | 1.1 | . | 7 | -2 | -52
c1coc(-c2nc(-c3ccco3)c(-c3ccco3)nc2-c2ccco2)c1 | -1.6 | 93* | 0.13 | 0.79 | 0.64 | -14 | -3 | -53
O=C(CCc1[nH]c2ccccc2c1Sc1ccccc1)NCCO | 0.53 | . | . | . | . | . | . | .
CSCCC(NS(=O)(=O)c1ccccc1F)C(=O)OCc1ccccc1Cl (stereo not given) | 0.13 | . | . | . | 0.24 | . | . | .
O=C(NCc1ccc2c(c1)OCO2)Oc1ccccc1 | 0.39 | 83* | -0.03 | 0.15 | . | 18 | -1 | -53
O=C(CSc1ccccc1)NCc1ccco1 | 0.01 | 0 | 0.85 | -1 | 1.2 | 18 | . | .
Cc1cc(C)c(C)c(OCCCN(C)C)c1 | 0.15 | . | . | . | . | . | . | .
CCOC(=O)c1c(NC(=O)Cn2nc(C(F)(F)F)cc2C)sc(C)c1C | -0.71 | . | . | . | . | . | . | .
CCC(CC)C(=O)NCCCN1CCOCC1 | 1.4 | . | . | . | . | . | . | .
O=C(NC(=S)NCC1CCCO1)C(c1ccccc1)c1ccccc1 (stereo not given) | 0.4 | . | . | . | . | . | . | .
N#Cc1c(N)c(C#N)c(-c2ccc3c(c2)OCO3)c2c1CCCC2 | -0.44 | . | -0.11 | -0.00036 | -2.6 | . | . | .
C=CCNC(=O)/C(C#N)=C\c1cc(Cl)c(OCC)c(OC)c1 | -1.6 | . | . | . | . | . | . | .
CCc1ccc(-c2nc(CN3CCCC(C(=O)NCCc4ccc(OC)c(OC)c4)C3)c(C)o2)cc1 (stereo not given) | -2 | 3 | -5.8* | 1.4 | -0.97 | 18 | . | .
Cc1cccc(Cn2c(N3CCCCC3C)nc3c2c(=O)[nH]c(=O)n3C)c1 (stereo not given) | -1.3 | 83* | -3.8* | 1.2 | . | -24 | 5 | -50
COc1ccc(OCc2nnc3n2N=C(c2ccc(C)cc2)CS3)cc1 | -1.7 | 72* | -2.4 | 0.27 | . | -40 | -4 | -53
CCc1nnc(NC(=O)CSc2nnc(-c3ccccc3O)n2CC)s1 | 0.71 | -6 | -4.8 | 0.35 | -0.58 | 1 | . | .
COC(=O)c1ccc(C(=O)OC)c(NC(=S)N2CCCC(C)C2)c1 (stereo not given) | -0.44 | . | . | . | . | . | . | .
Cc1ccc(Nc2nnc(SCC(=O)NCCN3C(=O)CSC3=O)s2)cc1C | 1 | . | . | . | . | . | . | .
COCCNC(=O)CS(=O)Cc1nc(-c2ccc(OC)cc2)oc1C (stereo not given) | 0.16 | 71* | 0.78 | -1.1 | . | -6 | -3 | -53
Oc1ccc(-c2nc3ccc4ccccc4c3c3c2CCC3)cc1O | -1.7 | . | . | . | . | . | . | .
SMILES | SDO1 yeast rescue | PLK1 kinase inh | Cav32 inh | hDAT+cocaine | Pyk2 oligo antag | Plk1 PBD FP | PLK1 confirm | TR-FRET interf
CC(Oc1ccc(Cl)cc1Cl)C(=O)NCCCN1CCOCC1 (stereo not given) | -0.72 | 74* | 0.89 | -0.81 | . | 14 | -13 | -48
CCOC(=O)N1CCN(C(=O)CS(=O)Cc2nc(-c3cccc(C)c3)oc2C)CC1 (stereo not given) | 0.98 | 75* | 0.39 | 0.16 | . | -11 | -8 | -48
CCCCCC(C)n1[nH]c(=O)c2c(C)cc(C)nc21 (stereo not given) | -0.44 | 86* | . | -1.5 | . | 12 | 2 | -48
O=C(c1ccco1)N1CCN=C1SCc1ccccc1F | 2.4 | 78* | 0.26 | -0.56 | . | 14 | -9 | -59
CCCc1cc(C(N)=O)c(NC(=O)c2ccco2)s1 | -1 | 127* | -0.37 | 0.048 | -2 | 4 | -2 | -51
OC(CNCc1ccccc1)(c1ccc(F)cc1)c1ccc(F)cc1 | 0.29 | -10 | -2.7 | -0.2 | -0.12 | 3 | . | .
N#CC1=C(N)NC(SCc2ccc(Br)cc2)=C(C#N)C12CCCCC2 | -1.2 | 3 | . | . | -2.3 | -8 | . | .
COc1cc(NC(=O)c2ccccc2)cc(OC)c1 | 0.55 | . | 0.056 | 2 | 0.29 | . | . | .
COc1ccc(OCc2nnc3n2N=C(c2ccc(OC)cc2)CS3)cc1 | -1.7 | 83* | -7.6* | 2.2 | . | -21 | -2 | -49
Cc1c(C(=O)OC(C)C)sc2nc[nH]c(=O)c12 | 0.71 | 77* | 0.26 | 0.22 | 0.35 | 7 | 69* | -50
O=C(COc1ccc(Cl)cc1Cl)Nc1nc2n(n1)C(c1ccccc1)CC(=O)N2 (stereo not given) | 0.88 | -3 | -3.7* | -2 | -0.72 | 7 | . | .
COc1cccc(-c2nc(CS(=O)CC(=O)NCc3ccc4c(c3)OCO4)c(C)o2)c1 (stereo not given) | -0.35 | 75* | -5* | 0.52 | . | -48 | -5 | -57
COCCn1c(C)cc(C(=O)CSc2nnc3ccccn23)c1C | -0.3 | 72* | 0.28 | 0.00057 | . | -25 | -9 | -53
O=C(c1ccccc1)N1CCCCCC1 | 0.65 | . | . | . | . | . | . | .
CCN(C(=O)CSc1nc2cc(C(=O)OC)ccc2c(=O)n1Cc1ccco1)c1cccc(C)c1 | -0.99 | -8 | -4.3* | 2.3 | -2.3 | -18 | . | .
Oc1ccc(O)c(-c2cnns2)c1 | 2.1 | . | . | . | . | . | . | .
